Compound activity (PubChem)
Compounds with a hit are over-represented: about 2.1% of the library has one in this group of screens.
U2OS ROS induce = raises reactive oxygen species in U2OS cancer cells; U2OS ROS induction, H2DCF-DA fluorescence; 46,000 compounds, 2% hits; ROS induction (% of piperlongumine), % at 10 µM; in the data active means ROS induction above about 79%, passing the limit was not always enough;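 further: 0% = DMSO vehicle median and 100% = reference compound median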
YB-1 expression = YB-1 expression inhibition; U2OS, qRT-PCR YB-1 vs CDIP delta delta Cp, 16 h; hits give high values; zero = DMSO, each unit about twofold; delta delta Cp (YB-1 minus CDIP) (no concentration beside the values); 30,000 compounds, 0.37% hits; AID 434959;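 active means delta delta Cp rounded down to an integer at or above 3, about 3 SD of DMSO wells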;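 further: higher means less YB-1 transcript or more CDIP transcript relative to DMSO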
Active calls of the source: *; · = no result given.

SMILES | U2OS ROS induce | YB-1 expression
CCCc1c(C#N)c(N)nc(SCCCN2CCN(c3cccc(Cl)c3)CC2)c1C#N | 126* | ·
C[C@H]1CN([C@@H](C)CO)C(=O)Cc2cc(NC(=O)Nc3ccc(F)cc3)ccc2O[C@@H]1CN(C)Cc1ccc(C(=O)Nc2ccccc2N)cc1 | 25 | 0.2
COc1ccc([Si](C)(C)[C@@H]2[C@@H](CCO)O[C@]3(C(=O)N(Cc4ccc(NC(C)=O)cc4)c4ccccc43)[C@H]2C)cc1 | 93* | -0.12
CCCc1cc(-n2cnc3ccccc32)n2c(nc3ccccc32)c1C#N | 37 | ·
COc1ccc([Si](C)(C)[C@@H]2[C@@H](CCO)O[C@]3(C(=O)N(Cc4ccc(N5CCOC5=O)cc4)c4ccccc43)[C@H]2C)cc1 | 240* | -0.051
Cc1ccc(CSc2nc3ccccc3s2)cc1 | 4 | ·
N#Cc1ccc(-c2csc(-c3ccc(C4SCCS4)cc3)n2)cc1 | -11 | ·
C[C@@H]1CN([C@@H](C)CO)C(=O)c2cccc(NC(=O)Nc3ccccc3)c2O[C@H]1CN(C)S(C)(=O)=O | 91* | 0.26
COC(=O)c1cc(NC(=O)CN(c2ccccc2F)S(C)(=O)=O)ccc1Cl | 0 | ·
COc1ccccc1CCNC(=O)c1ccc(COc2ccccc2Cl)o1 | -4 | ·
O=C(N1CCOCC1)[C@@]1(CCS(=O)(=O)c2ccccc2)N=C(c2ccc(OCCCO)cc2)O[C@H]1c1ccccc1 | 12 | -0.63
C[C@@H]1CN([C@H](C)CO)C(=O)Cc2cc(NC(=O)Cc3cn(C)c4ccccc34)ccc2O[C@@H]1CN(C)Cc1ccc(C(=O)Nc2ccccc2N)cc1 | 86* | -0.23
Cc1cc(C)c2c(n1)sc1c(SCC(=O)c3ccc(Br)cc3)ncnc12 | -8 | -0.13
CS(=O)(=O)N(CC(=O)Nc1ccccc1-c1ccccc1)c1ccc2c(c1)OCCO2 | 6 | ·
COc1ccc(C2C(C#N)=C(N)OC3NN=C(C)C32)cc1COc1cccc(Cl)c1 (stereo unspecified) | 42 | ·
O=C(Nc1cccc(-c2nc3ccccc3[nH]2)c1)c1ccccc1 | 5 | ·
O=c1c2c3c(sc2ncn1/N=C/c1cc(Br)ccc1O)CCCC3 | 4 | ·
C=CCNC(=O)[C@H]1[C@@H]2C(=O)O[C@@H](c3ccccc3)[C@@H](c3ccccc3)N2[C@@H](c2ccc(OCCO)cc2)[C@]12C(=O)Nc1ccc(C#CCC(C(=O)OC)C(=O)OC)cc12 | 157* | -0.063
COc1cc(Br)cc(/C=N/N(CCO)C2=NS(=O)(=O)c3ccccc32)c1OC | 115* | ·
COc1ccc(S(=O)(=O)N(C)C[C@H]2OCCCC[C@@H](C)Oc3ccc(NS(=O)(=O)c4ccc(Cl)cc4)cc3C(=O)N([C@H](C)CO)C[C@@H]2C)cc1 | 35 | -0.23
O=C(CCCCC(=O)N/N=C/c1cccc(Oc2ccccc2)c1)NO | -19 | 0.21
Cc1ccc(S[C@]2(C(=O)NCC(F)(F)F)CC(=O)N(C3CCCCC3)[C@@H]2c2ccc(CO)cc2I)cc1 | 19 | 0.19
O=c1cc(-c2ccccc2)oc2cccc(O)c12 | -1 | 0.99
COc1cccc(C2C(C(=O)O)c3ccccc3C(=O)N2C)c1 (stereo unspecified) | -17 | ·
COc1ccc(-n2c(N)c(-c3nc4ccccc4s3)c3nc(C#N)c(C#N)nc32)cc1 | 153* | ·
SMILES | U2OS ROS induce | YB-1 expression
Cc1nc(-c2ccccc2)sc1C(=O)C1C(=O)C(=O)N(CCCN2CCOCC2)C1c1cccs1 (stereo unspecified) | 115* | ·
C[C@H]1CN([C@@H](C)CO)C(=O)Cc2cc(NS(C)(=O)=O)ccc2O[C@@H]1CN(C)Cc1ccccc1 | 131* | -0.26
Cc1ccc(COc2ccc(/C=C3/C(=N)N4C=CSC4=NC3=O)cc2Br)cc1 | -4 | ·
COc1ccc([Si](C)(C)[C@H]2[C@H](CCO)O[C@@]3(C(=O)N(Cc4ccc(NC(C)=O)cc4)c4ccccc43)[C@@H]2C)cc1 | 36 | 0.092
CCN(C(=O)CN1C(=O)N(c2ccc(C)c(Cl)c2)S(=O)(=O)c2ccccc21)c1ccccc1 | 25 | ·
COc1ccc(S(=O)(=O)Nc2ccc3c(c2)C(=O)N([C@H](C)CO)C[C@@H](C)[C@H](CN(C)Cc2ccc(-c4ccccc4)cc2)O3)cc1 | 14 | ·
Oc1ccccc1-c1cc(-c2ccccc2O)nc(-c2ccccc2)n1 | 2 | ·
CS(=O)(=O)/C(C#N)=C/Nc1cnccn1 | 6 | -0.0096
COc1ccc(NC(=O)N(C)C[C@@H]2Oc3ncc(C#Cc4ccc(OC)c(OC)c4)cc3C(=O)N([C@H](C)CO)C[C@@H]2C)cc1 | 104* | 0.23
Cc1ccc(-n2ncc3c2ncn2nc(Cc4ccccc4)nc32)cc1 | 7 | ·
COc1ccc(C(=O)Nc2ccccc2C2(C)CC2)cc1 | -17 | ·
c1ccc(-c2ccc3c(n2)CCc2ccccc2-3)cc1 | 107* | -0.19
